Experimental data taken from PubChem BioAssay (NCATS).
Inconclusive results are not listed. Calls of active or inactive are those of the source. The call rests on the fitted dose curve; in most records, active means well fitted curve in the direction sought with a large enough effect; inconclusive means small, poorly fitted or top-dose-only effect, or another doubt; inactive means no such curve, though single readings can be large; an effect the other way counts as inactive or inconclusive.

What was measured:
[1] = qHTS of pediatric cancer cell lines to identify multiple opportunities for drug repurposing: Primary screen for LAN-5 cells (AID 1347100); further: potency means the concentration at half of the fitted maximal effect
Summary of the method: (§1)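 Cells (500-1,000/well) rested 5 h, then received compounds for 48 h; metabolically active cells were measured by CellTiter-Glo luminescence. Final concentrations spanned up to 46 µM (MIPE, 11-point) or 0.59 nM-46 µM (NPC, 8-point) in primary screens, 11-point in follow-ups.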

[2] = qHTS of pediatric cancer cell lines to identify multiple opportunities for drug repurposing: Primary screen for BT-12 cells (AID 1347101); further: nearly all actives have a fitted effect of over 25% in size; further: potency means the concentration at half of the fitted maximal effect
Summary of the method: as §1

[3] = qHTS of pediatric cancer cell lines to identify multiple opportunities for drug repurposing: Primary screen for Rh18 cells (AID 1347102); further: nearly all actives have a fitted effect of over 65% in size; further: potency means the concentration at half of the fitted maximal effect
Summary of the method: as §1

[4] = qHTS of pediatric cancer cell lines to identify multiple opportunities for drug repurposing: Primary screen for RD cells (AID 1347104); further: nearly all actives have a fitted effect of over 55% in size; further: potency means the concentration at half of the fitted maximal effect
Summary of the method: (§2)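 CRCs from 8- or 11-point titrations (lowest final 0.59 nM NPC, 0.78 nM MIPE). Cell viability: CellTiter-Glo after 48 h incubation, 15 min room-temperature development, luminescence imaging.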

[5] = qHTS of pediatric cancer cell lines to identify multiple opportunities for drug repurposing: Primary screen for MG 63 (6-TG R) cells (AID 1347105); further: nearly all actives have a fitted effect of over 50% in size; further: potency means the concentration at half of the fitted maximal effect
Summary of the method: as §2

[6] = qHTS of pediatric cancer cell lines to identify multiple opportunities for drug repurposing: Primary screen for Rh30 cells (AID 1347107); further: series mostly up to about 46 µM; nearly all actives have a fitted effect of over 75% in size
Summary of the method: as §1

[7] = qHTS of pediatric cancer cell lines to identify multiple opportunities for drug repurposing: Primary screen for OHS-50 cells (AID 1347103); further: nearly all actives have a fitted effect of over 40% in size; further: potency means the concentration at half of the fitted maximal effect
Summary of the method: as §1

[8] = qHTS of pediatric cancer cell lines to identify multiple opportunities for drug repurposing: Confirmatory screen for NB1643 cells (AID 1347109); further: potency means the concentration at half of the fitted maximal effect; nearly all actives have a fitted effect of over 45% in size
Summary of the method: as §1

[9] = qHTS of pediatric cancer cell lines to identify multiple opportunities for drug repurposing: Confirmatory screen for A673 cells (AID 1347110);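 further: cells exposed to compound for 48 h before the viability read; nearly all actives have a fitted effect of over 65% in size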; further: potency means the concentration at half of the fitted maximal effect
Summary of the method: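 Cells plated at 500-1,000/well were treated five hours later with multi-point dilutions up to 46 µM final. After two days, CellTiter-Glo was added and luminescence read.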

[10] = qHTS of pediatric cancer cell lines to identify multiple opportunities for drug repurposing: Confirmatory screen for LAN-5 cells (AID 1347113); further: nearly all actives have a fitted effect of over 65% in size; further: potency means the concentration at half of the fitted maximal effect
Summary of the method: as §1

[11] = qHTS of pediatric cancer cell lines to identify multiple opportunities for drug repurposing: Confirmatory screen for DAOY cells (AID 1347114); further: nearly all actives have a fitted effect of over 65% in size; further: potency means the concentration at half of the fitted maximal effect
Summary of the method: (§3)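 Viability measured as metabolically active cells via CellTiter-Glo luminescence following 48 hours of compound exposure, 11-point dilutions in confirmatory testing. 500-1,000 cells/well plated 5 hours before dosing; controls were DMSO and 2.3 µM bortezomib.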

[12] = qHTS of pediatric cancer cell lines to identify multiple opportunities for drug repurposing: Confirmatory screen for NB-EBc1 cells (AID 1347115);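 further: cells exposed to compound for 48 h before the viability read; nearly all actives have a fitted effect of over 45% in size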; further: potency means the concentration at half of the fitted maximal effect
Summary of the method: as §1

[13] = qHTS of pediatric cancer cell lines to identify multiple opportunities for drug repurposing: Confirmatory screen for BT-37 cells (AID 1347117); further: potency means the concentration at half of the fitted maximal effect; nearly all actives have a fitted effect of over 55% in size
Summary of the method: as §1

[14] = qHTS of pediatric cancer cell lines to identify multiple opportunities for drug repurposing: Confirmatory screen for TC32 cells (AID 1347118)
Summary of the method: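 Luminescent ATP read-out (CellTiter-Glo) of metabolically active TC32 cells after 48 h exposure. Concentration-response curves came from 11-point (MIPE, 0.78 nM–46 µM) or 8-point (NPC, 0.59 nM–46 µM) primary titrations; follow-up used 11 points.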

[15] = qHTS of pediatric cancer cell lines to identify multiple opportunities for drug repurposing: Primary screen for control Hh wild type fibroblast cells (AID 1347106);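 further: series mostly up to about 46 µM; a drop in luminescence marks cytotoxicity and a rise apparent proliferation; nearly all actives have a fitted effect of over 55% in size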
Summary of the method: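 Cells (500-1,000/well) in growth media were settled 5 h at 37 degrees C, then given compounds for 48 h. Viability was read as CellTiter-Glo luminescence. Primary runs used MIPE at 11 points (0.78 nM-46 µM) and NPC at 8 points (0.59 nM-46 µM); follow-ups used 11 points.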

[16] = qHTS of pediatric cancer cell lines to identify multiple opportunities for drug repurposing: Primary screen for Rh41 cells (AID 1347108); further: nearly all actives have a fitted effect of over 70% in size; further: potency means the concentration at half of the fitted maximal effect
Summary of the method: as §2

[17] = qHTS of pediatric cancer cell lines to identify multiple opportunities for drug repurposing: Confirmatory screen for SK-N-MC cells (AID 1347111);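 further: potency means the concentration at half of the fitted maximal effect; cells exposed to compound for 48 h before the readout; nearly all actives have a fitted effect of over 70% in size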
Summary of the method: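 Seed 500-1,000 cells/well; rest 5 h at 37 degrees C. Pin-transfer compounds, 11-point titration. Incubate 48 h. Add CellTiter-Glo, 15 min RT, read luminescence.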

[18] = qHTS of pediatric cancer cell lines to identify multiple opportunities for drug repurposing: Confirmatory screen for BT-12 cells (AID 1347112); further: nearly all actives have a fitted effect of over 55% in size; further: potency means the concentration at half of the fitted maximal effect
Summary of the method: as §1

[19] = qHTS of pediatric cancer cell lines to identify multiple opportunities for drug repurposing: Confirmatory screen for SJ-GBM2 cells (AID 1347116); further: nearly all actives have a fitted effect of over 60% in size
Summary of the method: as §3

Measured: Potency

C[C@@H]1[C@H](C)CC[C@]2(C(=O)O)CC[C@]3(C)C(=CC[C@@H]4[C@@]5(C)CC[C@H](O)C(C)(C)[C@H]5CC[C@]43C)[C@@H]12
inactive: [2] | [3] | [4] | [5] | [6]
active: [1] 303 nM

CCC[C@H](Nc1nc(-c2ccc(NC(=O)NCC)c(OC)c2)ncc1C)c1cccnc1
inactive: [3] | [5] | [6]
active: [1] 10.5 nM | [2] 10.9 nM | [7] 13.7 nM | [8] 165 nM | [9] 233 nM | [10] 414 nM | [11] 82.7 nM | [12] 329 nM | [13] 329 nM | [14] 117 nM

CC(C)CNc1ccnc(NCc2csc(-c3ccccc3)n2)n1
active: [1] 14800 nM | [2] 6850 nM | [3] 23500 nM | [7] 6110 nM | [4] 29600 nM
inactive: [15] | [6]

COc1cc2nccc(Oc3ccc(NC(=O)Nc4cc(C)on4)c(Cl)c3)c2cc1OC
active: [1] 10500 nM | [3] 18700 nM | [7] 19300 nM | [4] 33200 nM | [16] 14800 nM | [9] 18500 nM | [17] 16500 nM | [14] 18500 nM
inactive: [10]

CC[C@]1(O)C[C@H]2CN(CCC3=c4ccccc4=N[C]3[C@@](C(=O)OC)(c3cc4c(cc3OC)N(C)[C@H]3[C@@](O)(C(N)=O)[C@H](O)[C@]5(CC)C=CCN6CC[C@]43[C@@H]65)C2)C1
active: [1] 16.6 nM | [2] 122 nM | [7] 68.5 nM | [4] 33.2 nM | [8] 104 nM | [9] 58.5 nM | [17] 117 nM | [18] 147 nM | [10] 147 nM | [11] 261 nM | [13] 73.7 nM | [14] 104 nM
inactive: [6]

O=C(O)c1nc(=O)[nH]c(=O)[nH]1
inactive: [1] | [3] | [7] | [5] | [15] | [6] | [16]

Cc1ccc2c(c1)c1c(n2CCc2ccc(C)nc2)CCN(C)C1
inactive: [1] | [2] | [3] | [4] | [5] | [15] | [6] | [16]

COc1cc2nccc(Oc3ccc(NC(=O)Nc4ccc(F)cc4F)c(F)c3)c2cc1OC
inactive: [2] | [15]
active: [1] 833 nM | [7] 1530 nM | [5] 9350 nM

CCN(CCO)CCCOc1ccc2c(Nc3cc(CC(=O)Nc4cccc(F)c4)[nH]n3)ncnc2c1
active: [1] 37.2 nM | [9] 10400 nM | [17] 104 nM | [14] 41.4 nM
not listed: [7] | [8] | [10] | [13] | [16]
inactive: all other assays above

N#CC(c1ccnc(NCCc2cccnc2)n1)c1nc2ccccc2s1 (centres undefined)
active: [1] 16600 nM | [2] 21700 nM | [7] 19300 nM | [4] 23500 nM | [16] 23500 nM
inactive: [15]

CCCCCCCCCCCCCCCC(=O)O[C@H]1[C@@H](O)[C@@H](O)[C@@H]([C@H](NC(=O)[C@@H]2C[C@@H](CCC)CN2C)[C@H](C)Cl)O[C@@H]1SC
inactive: [1] | [2] | [3] | [7] | [5] | [6]

COc1cc2c(cc1OC)[C@@H]1Cc3ccc(OC)c(OC)c3CN1CC2
active: [1] 10500 nM
inactive: [3] | [7] | [4] | [5] | [15] | [6] | [9]

O=c1[nH]c(=O)n([C@H]2C[C@@H](O)[C@@H](CO)O2)cc1C(F)(F)F
inactive: [3] | [5] | [15] | [6] | [16]
active: [1] 3320 nM | [2] 10900 nM | [7] 17200 nM

Cc1ccc(S(=O)(=O)Nc2nc3ccccc3nc2Nc2ccc3nsnc3c2)cc1
inactive: [15] | [9] | [18] | [12]
active: [1] 32.3 nM | [2] 66.8 nM | [7] 42.1 nM | [4] 51.2 nM | [8] 9100 nM | [17] 256 nM | [13] 1290 nM | [14] 229 nM

C[C@H]1COC2=C1C(=O)C(=O)c1c2ccc2c1CCCC2(C)C
inactive: [1] | [3] | [7] | [4] | [5] | [15] | [6]

CC(C)N(CCCNC(=O)Nc1ccc(C(C)(C)C)cc1)C[C@H]1O[C@@H](n2cc(Br)c3c(N)ncnc32)[C@H](O)[C@H]1O
active: [1] 23500 nM | [2] 24300 nM | [3] 20900 nM | [7] 24300 nM | [4] 29600 nM | [16] 18700 nM

C[C@@]1(c2cc(-c3cncnc3)c(F)cc2F)CCSC(N)=N1
inactive: [3] | [5] | [15] | [6] | [16] | [9] | [11]
active: [1] 3720 nM | [7] 2730 nM | [4] 2090 nM | [8] 20800 nM | [17] 7370 nM | [13] 11700 nM | [14] 8270 nM

Nc1ncnc2c1c(-c1cccc(OCc3ccccc3)c1)cn2C1CC(CN2CCC2)C1 (centres undefined)
inactive: [2] | [3] | [15]
active: [1] 4690 nM | [7] 968 nM | [4] 7430 nM | [16] 2960 nM

CC[C@H]1OC(=O)[C@H](C)[C@@H](O[C@H]2C[C@@](C)(OC)[C@@H](O)[C@H](C)O2)[C@H](C)[C@@H](O[C@@H]2O[C@H](C)C[C@H](N(C)C)[C@H]2O)[C@](C)(O)C[C@H](C)C(=NOCOCCOC)[C@H](C)[C@@H](O)[C@]1(C)O
inactive: [1] | [2] | [3] | [4] | [5] | [15] | [6] | [16]
